# Measured values published in the supplement of paper PMC6522484.
# ± gives the standard deviation of the averaged measurements.
# What was measured:
# [1] = test system: DLD1; test: cell viability (CellTiter-Glo) relative to plate median (fraction of plate median); higher = more viable cells; conditions: 5 µM; treatment time 24 h; reporter: 7TFP
# Method in brief: (§1)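 Normalisation used webcellHTS2 in additive mode without log transformation, scaling each well's luminescence to the plate median. The luminescence was firefly luciferase or CellTiterGlo, read on a Tecan F500 from parallel plates of colorectal cancer cells stably transduced with lentiviral TCF/Wnt firefly luciferase reporters. Those cells had been given library compounds at a final 5 µM for 24 h, and two independent replicates were averaged.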
# [2] = test system: HCT116; test: as above; conditions: 5 µM; treatment time 24 h; reporter: TCF4/Wnt
# Method in brief: as §1
# [3] = test system: SW480; test: as above; conditions: 5 µM; treatment time 24 h; reporter: 7TFP
# Method in brief: as §1
# [4] = test system: DLD1; test: TCF/Wnt firefly luciferase reporter signal relative to plate median (fraction of plate median); higher = higher Wnt reporter signal; conditions: 5 µM; treatment time 24 h; reporter: 7TFP
# Method in brief: as §1
# [5] = test system: SW480; test: as above; conditions: 5 µM; treatment time 24 h; reporter: 7TFP
# Method in brief: as §1
SMILES,cell viability [1],cell viability [2],cell viability [3],TCF/Wnt firefly luciferase reporter signal [4],TCF/Wnt firefly luciferase reporter signal [5]
CC(=O)O[C@H]1[C@H]2[C@@H](OC(=O)Cc3ccccc3)[C@@H](C)C[C@]2(OC(C)=O)C(=O)/C(C)=C/[C@@H]2[C@H](CC[C@@]13CO3)C2(C)C,1.06 ± 0.097,1.01 ± 0.086,1.06 ± 0.021,1.09 ± 0.014,1.075 ± 0.0071
O=C(O)CCCc1ccc(N(CCCl)CCCl)cc1,1.02 ± 0.035,0.958 ± 0.011,1.02 ± 0.067,0.974 ± 0.037,0.966 ± 0.0028
O=P1(NCCCl)OCCCN1CCCl (stereo not given),1.03 ± 0.079,0.996 ± 0.021,0.973 ± 0.053,0.999 ± 0.28,0.97 ± 0.086
N[C@@H](Cc1ccc(N(CCCl)CCCl)cc1)C(=O)O,1.01 ± 0.17,1.02 ± 0.04,1 ± 0.04,0.986 ± 0.0057,0.936 ± 0.081
CO[C@H]1C[C@H](O[C@H]2CC[C@@]3(C)[C@H](CC[C@@H]4[C@@H]3CC[C@]3(C)[C@@H](C5=CC(=O)OC5)[C@@H](OC(C)=O)C[C@]43O)C2)O[C@@H](C)[C@@H]1O,1.26 ± 0.028,0.486 ± 0.31,1.31 ± 0.13,0.123 ± 0.13,0.171 ± 0.12
C#C[C@]1(O)CC[C@H]2[C@@H]3CCC4=CC(=O)CC[C@]4(C)[C@H]3CC[C@@]21C,1.02 ± 0.042,1.06 ± 0.021,0.962 ± 0.048,1.05 ± 0.064,1.05 ± 0.076
CC1=NCCc2c1[nH]c1cc(O)ccc21,0.971 ± 0.069,1.01 ± 0.11,1.02 ± 0.014,1.02 ± 0.17,0.988 ± 0.031
CN1CCc2cc3c(cc2[C@H]1[C@@H]1OC(=O)c2c1ccc1c2OCO1)OCO3,1.06 ± 0.014,1.07 ± 0.13,1.05 ± 0.05,0.9 ± 0.011,1.045 ± 0.0071
COC1=C[C@]23CCCN2CCc2cc4c(cc2[C@@H]3[C@@H]1O)OCO4,0.98 ± 0.14,1.01 ± 0.035,1.01 ± 0.021,0.997 ± 0.32,0.953 ± 0.067
COc1ccc(OC)c(C(O)C(C)N)c1 (stereo not given),0.976 ± 0.1,0.974 ± 0.037,0.926 ± 0.029,0.976 ± 0.031,1.13 ± 0.11
C=C(C)[C@H]1CN[C@H](C(=O)O)[C@H]1CC(=O)O,0.986 ± 0.035,1.01 ± 0.099,0.97 ± 0.0042,0.923 ± 0.11,0.947 ± 0.047
"CC1(C)C(=O)[C@@H]2O[C@@H]2[C@@]2(C)C1C[C@@H](O)[C@]1(C)C2CC[C@@]2(C)[C@H](c3ccoc3)OC(=O)C3OC321 (stereo partly drawn) [1,2alpha-EPOXYDEACETOXYDIHYDROGEDUNIN]",1.01 ± 0.032,1.12 ± 0.099,1.01 ± 0.056,0.962 ± 0.013,0.957 ± 0.22
COc1ccc2c3c([nH]c2c1)C(C)=NCC3,1.03 ± 0.059,0.971 ± 0.069,0.999 ± 0.03,1.25 ± 0.021,1.15 ± 0.071
CC(=O)O[C@@H]1[C@H]2CC[C@H]3[C@@](C)(O)[C@@H]4C[C@H](O)C(C)(C)[C@@]4(O)[C@H](O)C[C@@]13C[C@@]2(C)O,1.04 ± 0.014,1.105 ± 0.0071,1.09 ± 0.064,1.04 ± 0.014,0.984 ± 0.19
